This is an account of results in PubChem BioAssay (NCATS).

Records with an inconclusive call do not appear. Entries that show only a call come without a potency. Activity calls are given as the source filed them. Calls come from the whole dose curve; as a rule, active = well fitted inhibition curve with a large enough effect; inconclusive = small, poorly fitted or top-dose-only effect; inactive = flat fitted curve, though single readings scatter.

The test system of the experiment is CRL-7250. In words: qHTS assay to identify novel small-molecules to repurpose for Merkel cell carcinoma treatment (AID 1296009). Note: nearly all actives have a fitted effect of over 60% in size. The note with it: MCC and control cell lines, CellTiter-Glo viability, 72 h; series mostly up to 92 µM. In a few lines: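 72 hr, 37 degree celsius; NPC 8-pt / MIPE 11-pt dose response; compound pinned in DMSO; CellTiter-Glo, 10 min RT, luminescence; normalized to no-cell and DMSO controls.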
A general note: qHTS replaces the single test concentration by a dilution series.
On to `CC(=O)O[C@@H]1CC2C(/C=C(\C)C(=O)[C@@]3(O)C[C@@H](C)[C@H](OC(=O)c4ccccc4)C3/C=C/1C)C2(C)C` (stereo not given in full), for which the Potency entry was “inactive”.
As for `CC(C)(C)NCCCNC(=O)c1cccc(Br)c1`, the Potency entry was “inactive”.
In the case of `C[C@@H]1O[C@@H](O[C@H]2[C@H](O)[C@@H](O)[C@H](OC[C@H]3O[C@@H](OC(=O)[C@]45CCC(C)(C)C[C@H]4C4=CCC6[C@@]7(C)C[C@@H](O)[C@H](O)[C@@](C)(CO)C7[C@H](O)C[C@@]6(C)[C@]4(C)CC5)[C@H](O)[C@@H](O)[C@@H]3O)O[C@@H]2CO)[C@H](O)[C@H](O)[C@H]1O` (stereo not given in full), the outcome is “inactive [at 9.27 µM]”.
`COC(=O)C1=COC(OC2OC(CO)C(O)C(O)C2O)C2C(C)CC(=O)C12O` (stereo not given): the Potency entry is “inactive”.
For `CC1(C)CCCC2(C)C1C(O)C=C(CO)C2(O)CO` (stereo not given), the Potency result was “inactive”.
As for `C/C=C/C=C/C(CC(=O)O)Nc1ccc(C=O)cc1` (stereo not given), the Potency result is “inactive”.
Consider `COC1=CC(=O)O[C@@H](/C=C/c2ccccc2)[C@@H]1O`, for which the Potency result was “inactive”.
Regarding `On1ncc(C2CCNCC2)c1-c1cccc(-c2ccccc2)c1`, the Potency entry was “inactive”.
Regarding `C[C@@H]1O[C@@H](O[C@H]2[C@H](O[C@H]3[C@H](O[C@H]4CC[C@@]5(C=O)C(CC[C@]6(C)C5CC=C5C7CC(C)(C)C[C@@H](O)[C@]7(C)CC[C@]56C)C4(C)C)O[C@H](C(=O)O)[C@@H](O)[C@@H]3O)OC[C@@H](O)[C@@H]2O)[C@H](O)[C@H](O)[C@H]1O` (stereo not given in full), the outcome was “inactive [at 9.27 µM]”.
Regarding `COC(=O)C1=COC(O[C@@H]2O[C@H](CO)[C@@H](O)[C@H](O)[C@H]2O)[C@H]2[C@@H]1[C@H](OC(=O)CCc1ccc(O)cc1)C[C@]2(C)O` (stereo not given in full), the Potency entry was “inactive”.
